# Measured values published in the supplement of paper PMC8728848.
# This is one part of a sample in which the strongest signals are shown more often than they occur.
# Key:
# Test in all cases: glycan array binding signal (z-score within array); higher = stronger binding
# Conditions in all cases: glycan notation: IUPAC condensed, linker removed
# [1] = biological target: Fuc(a1-2)Gal(b1-3)[Fuc(a1-4)]GlcNAc(b1-2)Man(a1-3)[Fuc(a1-2)Gal(b1-3)[Fuc(a1-4)]GlcNAc(b1-2)Man(a1-6)]Man(b1-4)GlcNAc(b1-4)GlcNAc
# Summary of the method: (§1)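 Columns mapping to the same glycan were averaged after glycan names were converted to IUPAC-condensed notation. The data come from 3228 arrays in the Consortium for Functional Glycomics database, limited to those with an available protein sequence. Binding is reported as a within-array Z-score averaged across arrays of one protein sequence and across linkers.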
# [2] = biological target: Fuc(a1-2)Gal(b1-4)GlcNAc(b1-3)Gal(b1-4)GlcNAc
# Summary of the method: as §1
# [3] = biological target: Fuc(a1-2)Gal6S(b1-4)Glc6S
# Summary of the method: as §1
# [4] = biological target: Fuc(a1-2)[GalNAc(a1-3)]Gal(b1-4)GlcNAc(b1-3)Gal(b1-4)GlcNAc(b1-3)Gal(b1-4)GlcNAc
# Summary of the method: as §1
# [5] = biological target: Fuc(a1-3)[Gal3S(b1-4)]Glc6S
# Summary of the method: as §1
# [6] = biological target: Fuc(a1-3)[Neu5Ac(a2-3)]Gal(b1-4)GlcNAc(b1-3)GalNAc
# Summary of the method: as §1
# [7] = biological target: Gal(b1-3)GalNAc(a1-3)[Fuc(a1-2)]Gal(b1-4)Glc
# Summary of the method: as §1
# [8] = biological target: Gal(b1-3)GalNAc(a1-3)[Fuc(a1-2)]Gal(b1-4)GlcNAc
# Summary of the method: as §1
# [9] = biological target: Gal(b1-3)GlcNAc(b1-2)Man(a1-3)[Gal(b1-3)GlcNAc(b1-2)Man(a1-6)]Man(b1-4)GlcNAc(b1-4)[Fuc(a1-6)]GlcNAc
# Summary of the method: as §1
# [10] = biological target: Gal(b1-3)GlcNAc(b1-3)Gal(b1-3)GlcNAc
# Summary of the method: as §1
# [11] = biological target: Gal(b1-4)GlcNAc(b1-2)Man(a1-3)[Gal(b1-4)GlcNAc(b1-2)Man(a1-6)]Man(b1-4)GlcNAc(b1-4)[Fuc(a1-6)]GlcNAc
# Summary of the method: as §1
# [12] = biological target: Gal(b1-4)GlcNAc(b1-3)[Gal(b1-4)GlcNAc(b1-6)]Gal(b1-4)GlcNAc
# Summary of the method: as §1
# Glc(a1-6)Glc(a1-6)Glc = biological target: Glc(a1-6)Glc(a1-6)Glc
# Summary of the method: as §1
# GlcA(b1-6)Gal = biological target: GlcA(b1-6)Gal
# Summary of the method: as §1
# [13] = biological target: GlcNAc(a1-6)Gal(b1-4)GlcNAc
# Summary of the method: as §1
# [14] = biological target: GlcNAc(b1-2)Man(a1-3)[GlcNAc(b1-2)Man(a1-6)]Man(b1-4)GlcNAc(b1-4)GlcNAc
# Summary of the method: as §1
# [15] = biological target: GlcNAc(b1-2)Man(a1-3)[GlcNAc(b1-2)Man(a1-6)]Man(b1-4)GlcNAc(b1-4)[Fuc(a1-6)]GlcNAc
# Summary of the method: as §1
# [16] = biological target: GlcNAc(b1-3)[GlcNAc(b1-4)][GlcNAc(b1-6)]GlcNAc
# Summary of the method: as §1
# [17] = biological target: GlcNAc(b1-3)[GlcNAc(b1-6)]GalNAc
# Summary of the method: as §1
# [18] = biological target: GlcNAc(b1-4)GlcNAc(b1-4)GlcNAc
# Summary of the method: as §1
# [19] = biological target: Man(a1-2)Man(a1-3)[Man(a1-2)Man(a1-6)]Man
# Summary of the method: as §1
# [20] = biological target: Man(a1-2)Man(a1-3)[Man(a1-2)Man(a1-6)]Man(a1-6)[Man(a1-2)Man(a1-2)Man(a1-3)]Man
# Summary of the method: as §1
# [21] = biological target: Neu5Ac(a2-3)Gal(b1-4)GlcNAc(b1-6)[Neu5Ac(a2-3)Gal(b1-3)]GalNAc
# Summary of the method: as §1
# [22] = biological target: Neu5Ac(a2-3)Gal(b1-4)[Fuc(a1-3)]GlcNAc(b1-3)Gal(b1-4)GlcNAc
# Summary of the method: as §1
# [23] = biological target: Neu5Ac(a2-3)GalNAc(b1-4)GlcNAc
# Summary of the method: as §1
# [24] = biological target: Neu5Ac(a2-6)Gal(b1-4)GlcNAc(b1-2)Man(a1-3)[Neu5Ac(a2-6)Gal(b1-4)GlcNAc(b1-2)Man(a1-6)]Man(b1-4)GlcNAc(b1-4)GlcNAc
# Summary of the method: as §1
# [25] = biological target: Neu5Ac(a2-6)Gal(b1-4)GlcNAc(b1-2)Man(a1-6)[Man(a1-3)]Man(b1-4)GlcNAc(b1-4)GlcNAc
# Summary of the method: as §1
# [26] = biological target: Neu5Ac(a2-8)Neu5Ac(a2-8)Neu5Ac(a2-3)Gal(b1-4)Glc
# Summary of the method: as §1
# [27] = biological target: Neu5Ac(b2-6)Gal(b1-4)GlcNAc
# Summary of the method: as §1
# [28] = biological target: Fuc(a1-2)[GalNAc(a1-3)]Gal(b1-4)GlcNAc
# Summary of the method: as §1
# [29] = biological target: Fuc(a1-2)[GalNAc(a1-3)]Gal(b1-4)GlcNAc(b1-2)Man(a1-3)[GalNAc(a1-3)[Fuc(a1-2)]Gal(b1-4)GlcNAc(b1-2)Man(a1-6)]Man(b1-4)GlcNAc(b1-4)GlcNAc
# Summary of the method: as §1
# [30] = biological target: Fuc(a1-3)[Gal(b1-4)]GlcNAc
# Summary of the method: as §1
# [31] = biological target: Fuc(a1-3)[Gal(b1-4)]GlcNAc(b1-2)Man(a1-3)[Fuc(a1-3)[Gal(b1-4)]GlcNAc(b1-2)Man(a1-6)]Man(b1-4)GlcNAc(b1-4)GlcNAc
# Summary of the method: as §1
# [32] = biological target: Fuc(a1-3)[Gal3S(b1-4)]GlcNAc
# Summary of the method: as §1
# [33] = biological target: Fuc(a1-3)[GalNAc(b1-4)]GlcNAc
# Summary of the method: as §1
# [34] = biological target: Gal(a1-3)Gal(b1-4)[Fuc(a1-3)]GlcNAc(b1-2)Man(a1-3)[Gal(a1-3)Gal(b1-4)[Fuc(a1-3)]GlcNAc(b1-2)Man(a1-6)]Man(b1-4)GlcNAc(b1-4)GlcNAc
# Summary of the method: as §1
# [35] = biological target: Gal(b1-3)GalNAc(b1-4)Gal(b1-4)Glc
# Summary of the method: as §1
# [36] = biological target: Gal(b1-3)[Fuc(a1-4)]GlcNAc(b1-2)Man(a1-3)[Gal(b1-3)[Fuc(a1-4)]GlcNAc(b1-2)Man(a1-6)]Man(b1-4)GlcNAc(b1-4)[Fuc(a1-6)]GlcNAc
# Summary of the method: as §1
# [37] = biological target: Gal(b1-4)GlcNAc(b1-2)[Gal(b1-4)GlcNAc(b1-4)]Man(a1-3)[Gal(b1-4)GlcNAc(b1-2)Man(a1-6)]Man(b1-4)GlcNAc(b1-4)GlcNAc
# Summary of the method: as §1
# Gal3S(b1-4)GlcNAc6S = biological target: Gal3S(b1-4)GlcNAc6S
# Summary of the method: as §1
# Gal4S(b1-4)GlcNAc = biological target: Gal4S(b1-4)GlcNAc
# Summary of the method: as §1
# [38] = biological target: GlcNAc(b1-4)GlcNAc(b1-4)GlcNAc(b1-4)GlcNAc(b1-4)GlcNAc
# Summary of the method: as §1
# Kdn(a2-3)Gal(b1-3)GlcNAc = biological target: Kdn(a2-3)Gal(b1-3)GlcNAc
# Summary of the method: as §1
# [39] = biological target: Neu5Ac(a2-3)Gal(b1-3)GalNAc(b1-3)Gal(a1-4)Gal(b1-4)Glc
# Summary of the method: as §1
# [40] = biological target: Neu5Ac(a2-3)Gal(b1-4)[Fuc(a1-3)]GlcNAc(b1-3)Gal
# Summary of the method: as §1
# [41] = biological target: Neu5Ac(a2-3)Gal(b1-4)[Fuc(a1-3)]GlcNAc6S
# Summary of the method: as §1
# [42] = biological target: Neu5Ac(a2-3)Gal6S(b1-4)GlcNAc
# Summary of the method: as §1
# [43] = biological target: Neu5Ac(a2-6)Gal(b1-4)GlcNAc6S
# Summary of the method: as §1
# [44] = biological target: Neu5Ac(a2-8)Neu5Ac(a2-3)Gal(b1-4)Glc
# Summary of the method: as §1
# [45] = biological target: Neu5Ac(a2-8)Neu5Ac(a2-8)Neu5Ac(a2-8)Neu5Ac(a2-3)[GalNAc(b1-4)]Gal(b1-4)Glc
# Summary of the method: as §1
# [46] = biological target: Neu5Ac9Ac(a2-3)Gal(b1-3)GlcNAc
# Summary of the method: as §1
# [47] = biological target: Neu5Gc(a2-3)Gal(b1-3)GlcNAc
# Summary of the method: as §1
binder,measurement,setting,value
"LcH (Lens culinaris), P02870 (protein) TETTSFSITKFSPDQQNLIFQGDGYTGKEGLTLTKVSKETGGRALYSTPIHIWDRDTVNVANFVTNGSQVFRESPNGYNVADGFTFFIAPVDTKPQTGGGYLGVFYNGKEYDKTSQTVAVEFDTFYNAAWDPSNKERHIGIDVNSIKSVNTKSWNLQNGVTSYTLNEVVPLKDVVPEWVRIGFSATTGAEFAAQEVHSWSFNSQLGHTSKS",glycan array binding signal (z-score),[1],-0.091
same,glycan array binding signal (z-score),[2],-0.141
same,glycan array binding signal (z-score),[3],-0.104
same,glycan array binding signal (z-score),[4],-0.108
same,glycan array binding signal (z-score),[5],-0.119
same,glycan array binding signal (z-score),[6],-0.132
same,glycan array binding signal (z-score),[7],-0.147
same,glycan array binding signal (z-score),[8],-0.093
same,glycan array binding signal (z-score),[9],14.3
same,glycan array binding signal (z-score),[10],-0.142
same,glycan array binding signal (z-score),[11],9.53
same,glycan array binding signal (z-score),[12],-0.138
same,glycan array binding signal (z-score),Glc(a1-6)Glc(a1-6)Glc,-0.098
same,glycan array binding signal (z-score),GlcA(b1-6)Gal,-0.111
same,glycan array binding signal (z-score),[13],-0.102
same,glycan array binding signal (z-score),[14],1.2
same,glycan array binding signal (z-score),[15],6.22
same,glycan array binding signal (z-score),[16],-0.125
same,glycan array binding signal (z-score),[17],-0.082
same,glycan array binding signal (z-score),[18],-0.107
same,glycan array binding signal (z-score),[19],1.24
same,glycan array binding signal (z-score),[20],3.73
same,glycan array binding signal (z-score),[21],-0.129
same,glycan array binding signal (z-score),[22],-0.046
same,glycan array binding signal (z-score),[23],-0.118
same,glycan array binding signal (z-score),[24],-0.12
same,glycan array binding signal (z-score),[25],-0.124
same,glycan array binding signal (z-score),[26],-0.138
same,glycan array binding signal (z-score),[27],-0.111
"CCL2 (Coprinopsis cinerea), B3GA02 (protein) MDSPAVTLSAGNYIIYNRVLSPRGEKLALTYPGRQRTPVTVSPLDGSSEQAWILRSYDSNSNTWTISPVGSPNSQIGWGAGNVPVVLPPNNYVWTLTLTSGGYNIQDGKRTVSWSLNNATAGEEVSIGADATFSGRWVIEKV",glycan array binding signal (z-score),[1],-0.067
same,glycan array binding signal (z-score),[28],-0.286
same,glycan array binding signal (z-score),[29],-0.269
same,glycan array binding signal (z-score),[30],0.752
same,glycan array binding signal (z-score),[31],3.53
same,glycan array binding signal (z-score),[32],-0.279
same,glycan array binding signal (z-score),[33],4.84
same,glycan array binding signal (z-score),[34],4.37
same,glycan array binding signal (z-score),[35],-0.293
same,glycan array binding signal (z-score),[9],-0.283
same,glycan array binding signal (z-score),[36],-0.19
same,glycan array binding signal (z-score),[37],-0.268
same,glycan array binding signal (z-score),Gal3S(b1-4)GlcNAc6S,-0.276
same,glycan array binding signal (z-score),Gal4S(b1-4)GlcNAc,-0.26
same,glycan array binding signal (z-score),[14],-0.257
same,glycan array binding signal (z-score),[38],-0.255
same,glycan array binding signal (z-score),Kdn(a2-3)Gal(b1-3)GlcNAc,-0.257
same,glycan array binding signal (z-score),[39],-0.278
same,glycan array binding signal (z-score),[21],-0.27
same,glycan array binding signal (z-score),[40],5.39
same,glycan array binding signal (z-score),[22],4.93
same,glycan array binding signal (z-score),[41],4.45
same,glycan array binding signal (z-score),[42],4.88
same,glycan array binding signal (z-score),[43],-0.205
same,glycan array binding signal (z-score),[44],-0.275
same,glycan array binding signal (z-score),[45],-0.286
same,glycan array binding signal (z-score),[46],-0.294
same,glycan array binding signal (z-score),[47],-0.282
